Results as given in PubChem BioAssay AID1259415 (National Center for Advancing Translational Sciences (NCATS), 2018).
Hit rate of the full screen: of about 410,000 compounds, about 18,000 (4.4%) were called active. Inconclusive results (about 7%) are left out. Shown is part of a subset that was picked to be rich in actives. A number with no mark means an inactive call. No stated cut-off is given here; in the data, active means activity change below about -60%; inconclusive means no clear call, values can overlap the other calls; inactive means above about -39%.

Assay: qHTS Assay for inhibitors of the human cytomegalovirus (HCMV)
Conditions: HFF cells, HCMV-luciferase reporter, 72 h; at 57.5 µM; stronger effect = lower value
Method in brief: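 Compounds were evaluated in HFFs infected with an HCMV luciferase reporter virus (MOI 1 PFU/cell). Luciferase in lysates collected 72 h post infection served as the replication measure.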
On the % scale 0 is the no-effect control and ±100 the full control effect.

Going from `C/C(=N\NC(=O)COc1c(C)cccc1C)c1cccs1` to `CC(C)CCN(C(=O)Nc1ccc(Cl)c(Cl)c1)C(C)c1cccs1` (configuration not stated), the activity change, negative = inhibition rises from -1.76% to 15.6%.

Going from `CCS(=O)(=O)N1CCN(C(=O)c2cccs2)CC1` to `COC(=O)c1cc(S(=O)(=O)N2CCN(c3cc(Cl)ccc3C)CC2)c[nH]1`, the activity change, negative = inhibition falls from 14.1% to -37%.

First: COCCn1cnnc1SCC(=O)Nc1cccc(S(=O)(=O)N2CCCCC2)c1
Second: Nc1cc(N)nc(SCC(=O)Nc2cccc(S(=O)(=O)N3CCCCC3)c2)n1
The activity change, negative = inhibition of the first is lower: -23.6% for the first, -9.15% for the second.

First: CCC(=O)Nc1cccc(NC(=O)CSc2nnc(-c3ccc(NS(C)(=O)=O)cc3)n2C)c1
Second: CCn1c(CC(=O)Nc2ccc(C)cc2)nnc1SCC(=O)Nc1nc(C)cs1
The activity change, negative = inhibition of the first is lower: -2.35% for the first, 28.7% for the second.

Compared with `Cc1ccnc(SCC(=O)Nc2cccc(S(=O)(=O)N3CCOCC3)c2)n1`, `O=C(CSc1ccccc1)Nc1cccc(S(=O)(=O)N2CCCCC2)c1` is higher in activity change, negative = inhibition: -25.4% for the first, -4.82% for the second.

Compared with `Cc1cc(NC(=O)C(C)SCC(=O)Nc2ccccc2N2CCCCC2)no1` (configuration not stated), `Cc1cc(NC(=O)CSc2ncc(C(=O)Nc3ccc(Cl)cc3)c(=O)n2C)no1` is higher in activity change, negative = inhibition: -18.8% for the first, 7.76% for the second.

Going from `CC1(C)N=C(SCc2ccccc2Cl)c2ccccc2N1` to `Cc1ccccc1CSc1nc2c([nH]c3ccccc32)c(=O)n1C`, the activity change, negative = inhibition rises from 5.15% to 34.5%.

First: Cc1ccc2c(=O)c(C(=O)c3ccc(F)cc3)cn(CC(=O)NC3CCCCC3)c2n1
Second: COc1ccccc1N(C)S(=O)(=O)c1ccc(C(=O)NC2CCCCCC2)cc1
The activity change, negative = inhibition of the first is higher: 6.71% for the first, -30.1% for the second.

First: CCc1ccccc1NC(=O)Cn1c(=O)n(CC2CCC(C(=O)NCCc3ccccc3)CC2)c(=O)c2ccccc21 (configuration not stated)
Second: O=c1c2ccccc2n(Cc2cccc(Cl)c2)c(=O)n1Cc1ccccc1
The activity change, negative = inhibition of the first is higher: 17.8% for the first, -14.5% for the second.

Compared with `CC(=O)Nc1ccc(NC(=O)c2cc3sccc3n2Cc2ccc(F)cc2)cc1`, `CCc1ccc(NC(=O)CSc2nc3c([nH]c4ccccc43)c(=O)n2-c2cccc(OC)c2)cc1` is higher in activity change, negative = inhibition: -10% for the first, 20.7% for the second.

Going from `COc1ccc(-n2c(=O)c3sc4ccccc4c3n(CC(=O)Nc3cccc(C)c3)c2=O)cc1` to `COc1cc(NC(=O)Cn2c(=O)n(Cc3ccco3)c(=O)c3oc4ccccc4c32)cc(OC)c1`, the activity change, negative = inhibition falls from 11.4% to -18.5%.

Compared with `Cc1cc(C)c(/C=C/c2onc(C)c2S(=O)(=O)N2CCC(C(=O)Nc3ccc(Cl)cc3C)CC2)c(C)c1`, `COc1ccc(-c2cn3nc(N4CCC(C(=O)Nc5cccc(C)c5C)CC4)sc3n2)cc1` is higher in activity change, negative = inhibition: -20.3% for the first, 0% for the second.

Going from `CN1CCN(S(=O)(=O)c2ccc(N3CCN(c4ccccc4O)CC3)c([N+](=O)[O-])c2)CC1` to `COc1cccc(N2CCN(S(=O)(=O)c3cc(Br)cc4c3N(C(=O)C3CC3)CC4)CC2)c1`, the activity change, negative = inhibition rises from -9.97% to 7.82%.

First: CCN1CCN(c2ccc([N+](=O)[O-])cc2C#N)CC1
Second: CN(C)S(=O)(=O)c1ccc(N2CCCC2=O)c([N+](=O)[O-])c1
The activity change, negative = inhibition of the first is lower: -36.6% for the first, -23.4% for the second.

First: CC1CCCN(c2csc3ccc(F)cc3c2=O)C1 (configuration not stated)
Second: O=C(COc1ccccc1F)OCc1cc(=O)n2nc(C3CCCCC3)sc2n1
The activity change, negative = inhibition of the first is higher: 20.9% for the first, 11.6% for the second.

Going from `COc1ccc(-c2cn3c(C)c(C(=O)Nc4cc(C)cc(C)c4)sc3n2)cc1` to `COc1cc(OC)cc(-c2cc3ccc(F)cc3cn2)c1`, the activity change, negative = inhibition rises from 27.8% to 59.6%.

First: COc1cc2c(cc1OC)C(COc1ccc(F)cc1)N(C(=O)c1ccccc1F)CC2 (configuration not stated)
Second: COc1cc2c(=O)c(S(=O)(=O)c3ccc(C(C)C)cc3)cn(Cc3ccccc3C)c2cc1OC
The activity change, negative = inhibition of the first is lower: -11.8% for the first, 23.6% for the second.

First: CCn1c(SCC(=O)N/N=C/c2ccccc2OCC(=O)O)nnc1-c1ccc(C(C)(C)C)cc1
Second: CCOC(=O)c1ccc(CSc2nnc3cc(C)c4ccccc4n23)cc1
The activity change, negative = inhibition of the first is lower: 0% for the first, 0.725% for the second.

First: C=C(C)CNC(=S)Nc1ccc(S(=O)(=O)Nc2cnc3ccccc3n2)cc1
Second: Cc1ccc(N(CC(=O)NCC2CCCO2)C(=O)CNS(=O)(=O)c2ccc(Cl)cc2)cc1 (configuration not stated)
The activity change, negative = inhibition of the first is lower: -30.9% for the first, 43.5% for the second.

Going from `COc1ccc(-n2ncc3c2CC(C)(C)CC3NC(=O)CCc2c(C)nn(C)c2C)cc1` (configuration not stated) to `Cc1cc(C(=O)NC2CC(C)(C)Cc3c2cnn3-c2ccccc2)n[nH]1` (configuration not stated), the activity change, negative = inhibition rises from -35% to -4.62%.

Compared with `O=C1Cc2cc(S(=O)(=O)Nc3ccc(OC(F)(F)F)cc3)cc3c2N1CCC3`, `Cc1cc2c(cc1S(=O)(=O)CCC(=O)Nc1ccc(OC(F)(F)F)cc1)OCC(=O)N2` is lower in activity change, negative = inhibition: 14.6% for the first, 5.03% for the second.

Compared with `COC(=O)[C@]12CCCCC=C1N(Cc1cccc3ccccc13)C(=O)[C@H](CC(=O)N1CCOCC1)C2`, `Cc1ccccc1CSCCNC(=O)c1ccc(Cl)c(S(=O)(=O)N2CCOCC2)c1` is lower in activity change, negative = inhibition: 12.2% for the first, -33.1% for the second.

Going from `Cc1ccc2nc(COc3cccc(NC(=O)c4ccccc4Cl)c3)cc(=O)n2c1` to `Cc1ccc(NC(=O)CSc2nc3c([nH]c4ccccc43)c(=O)n2-c2ccccc2)cc1Cl`, the activity change, negative = inhibition falls from 0.182% to -24%.

Going from `CC(O)(c1cccc(F)c1)c1nc(-c2ccc3c(c2)OCO3)cs1` (configuration not stated) to `CN(Cc1ccccc1)c1ncnc2onc(-c3ccc(F)cc3)c12`, the activity change, negative = inhibition falls from -11.8% to -33.7%.

First: CCSc1nnc2c(n1)OC(c1ccc(OCC(=O)O)cc1)Nc1ccccc1-2 (configuration not stated)
Second: COc1ccc(C2(Nc3cccc(F)c3)C(=O)c3ccccc3C2=O)cc1
The activity change, negative = inhibition of the first is higher: 33.3% for the first, 3.54% for the second.

First: CC(C)c1ccc(Cn2c(COc3ccccc3)nc3ccccc32)cc1
Second: Cc1ccc(-n2c(SCC(=O)c3ccccc3)nc3c([nH]c4ccccc43)c2=O)cc1
The activity change, negative = inhibition of the first is higher: 57.2% for the first, 37% for the second.

Compared with `CCOc1ccc(N(CC)S(=O)(=O)N2CCCC(C(=O)NCc3ccc(SC)cc3)C2)cc1` (configuration not stated), `CCOc1ccc(N(CC)C(=O)C2CCN(S(=O)(=O)c3cccc4nonc34)CC2)cc1` is higher in activity change, negative = inhibition: -31% for the first, -9.41% for the second.

Going from `CC(C)(C)C(=O)CSc1ccc(S(=O)(=O)N2CCCC2)cn1` to `CN(C)S(=O)(=O)c1ccc(C(=O)NCC(C)(C)N2CCOCC2)cc1`, the activity change, negative = inhibition falls from 0% to -39.4%.

Compared with `CCc1c(C)sc(NC(=O)C2c3ccccc3Oc3ccccc32)c1C(=O)OC(C)C`, `COc1ccccc1NC(=O)CSC1=Nc2ccccc2C2=NC(CC(=O)NCc3cccs3)C(=O)N12` (configuration not stated) is lower in activity change, negative = inhibition: 23.5% for the first, 11.4% for the second.

Compared with `Cc1nc(S(=O)(=O)c2ccc(Br)cc2)nc2c1CCC2`, `Cc1ccc2c(c1)N(C(=O)Nc1ccc(Br)cc1F)CCO2` is lower in activity change, negative = inhibition: 6.93% for the first, -2.87% for the second.

First: COc1ccccc1N(C)S(=O)(=O)c1ccc(Cl)c(C(=O)N2CCC(C(N)=O)CC2)c1
Second: O=C(/C=C/c1ccccc1[N+](=O)[O-])OCC(=O)N1CCCC1
The activity change, negative = inhibition of the first is lower: -15.9% for the first, 11.1% for the second.

Compared with `COc1ccc(OC)c(NC(=O)CSC2=Nc3ccccc3C3=NC(CC(=O)NCCc4ccccc4)C(=O)N23)c1` (configuration not stated), `COc1ccnc(Oc2ccccc2)c1-c1ncn[nH]1` is lower in activity change, negative = inhibition: 3.26% for the first, -36.6% for the second.

First: Cc1nc2nc(SCC(=O)NC3CCC(C)CC3)nn2c(C)c1Cc1ccccc1Cl (configuration not stated)
Second: Cc1cc(OCC(=O)NCC2(N(C)C)CCCCC2)cc(C)c1Cl
The activity change, negative = inhibition of the first is lower: -21.3% for the first, -11.2% for the second.

Compared with `CC1CC(C)CN(C/C=C/c2ccccc2[N+](=O)[O-])C1` (configuration not stated), `CC1CCCCC1NC(=O)CCS(=O)(=O)c1ccc2c(c1)NC(=O)CO2` (configuration not stated) is lower in activity change, negative = inhibition: 71.9% for the first, -22.8% for the second.

Work on `COc1ccnc(Oc2ccccc2)n1` yielded an activity change, negative = inhibition of 5%.

With `Cc1ccccc1C(CC(=O)c1cccs1)C(C#N)C#N` (configuration not stated) the activity change, negative = inhibition was -89.2% (active).
In the case of `Cc1cc(NC(=O)C(C)SCC(=O)Nc2cccc(S(=O)(=O)N3CCCCCC3)c2)no1` (configuration not stated), the activity change, negative = inhibition was -103% (active).
In the case of `Cn1nnnc1SCC(=O)Nc1cccc(S(=O)(=O)N2CCCCC2)c1`, the activity change, negative = inhibition was -105% (active).
For `Cn1c(SCC(=O)Nc2cccc(O)c2)nnc1-c1ccc(S(=O)(=O)N2CCOCC2)cc1`, the activity change, negative = inhibition was -70.3% (active).
With `COc1ccc2[nH]c3c(C)c4cc[n+](C)cc4c(C)c3c2c1` the activity change, negative = inhibition was -97.6% (active).
In the case of `CN1CN(C)c2ccc([N+](=O)[O-])c3cccc1c23`, the activity change, negative = inhibition was -90% (active).
With `C=C(C)CNC(=S)N/N=C/c1ccccc1OCC(=O)O` the activity change, negative = inhibition was -63.4% (active).
In the case of `COc1ccc(C(=O)NC2CC(C)(C)Cc3c2cnn3-c2ccccc2)c(OC)c1` (configuration not stated), the activity change, negative = inhibition was -62.5% (active).
For `COc1ccc(C(C)(O)c2nc(-c3cc(F)cc(F)c3)cs2)cc1` (configuration not stated), the activity change, negative = inhibition was -96% (active).
For `Cn1c2ccccc2c(=O)c2c(=O)n(Cc3ccco3)c(COc3ccccc3)nc21`, the activity change, negative = inhibition was -81.5% (active).
In the case of `Cc1ccc(NC(=O)CSc2nc3c([nH]c4ccccc43)c(=O)n2-c2ccccc2)c(C)c1`, the activity change, negative = inhibition was -65.4% (active).
With `CCOC(=O)c1ccc(NC(=O)CSc2nc3c([nH]c4ccccc43)c(=O)n2C)cc1` the activity change, negative = inhibition was -81.7% (active).
In the case of `COc1ccccc1N(C)S(=O)(=O)c1ccc(Cl)c(C(=O)Nc2ccncc2)c1`, the activity change, negative = inhibition was -67.6% (active).
With `COc1ccc(OC)c(NC(=O)CSC2=Nc3ccccc3C3=NC(CC(=O)NCc4ccc(F)cc4)C(=O)N23)c1` (configuration not stated) the activity change, negative = inhibition was -67.3% (active).
In the case of `CC1CCCCC1NC(=O)/C(C#N)=C/C=C/c1ccccc1[N+](=O)[O-]` (configuration not stated), the activity change, negative = inhibition was -109% (active).
With `CC(C)(CNC(=O)c1ccc(Cl)c(S(=O)(=O)N2CCc3ccccc3C2)c1)N1CCOCC1` the activity change, negative = inhibition was -77.7% (active).
With `COc1cnc(-c2ccccn2)nc1Oc1ccc(C(C)(C)C)cc1` the activity change, negative = inhibition was -82.7% (active).
In the case of `O=C(CCS(=O)(=O)c1ccc2c(c1)NC(=O)CO2)Nc1cccc(C(F)(F)F)c1`, the activity change, negative = inhibition was -106% (active).
